The values below come from the supplement of paper PMC3842684.

Experiment [1] concerns P. falciparum NF54-pfs16-GFP early (I-III) stage gametocytes. Description: relative % inhibition of viable gametocyte number; higher = more gametocytocidal. The conditions noted are these: stage: early (I-III) gametocyte, incubation 72 h. In outline:
(§1)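 Viable gametocytes were counted by confocal imaging as elongated GFP objects carrying MitoTracker Red signal above a cut-off, after 72 h of compound exposure (5 or 0.5 µM) at 37°C in 5% CO2 and 5% O2 and overnight staining. The NF54 pfs16-GFP gametocytes had been magnet-isolated at early (I/IIa, day 2) or late (day 8) stage and plated at 10% parasitaemia, 0.1% haematocrit in 384-well poly-D-lysine imaging plates. Relative inhibition was normalised to vehicle and positive-control wells within each plate.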

The test system of experiment [2] is P. falciparum NF54-pfs16-GFP late (IV-V) stage gametocytes. The experiment is described as above. The settings on record: stage: late (IV-V) gametocyte, incubation 72 h. In outline: as §1

Structures are written as SMILES.

`CCOc1ccc2nc(C)cc(Nc3ccc(N(C)C)cc3)c2c1`: the relative % inhibition was 15.2% in experiment [1] (0.5 µM), -42.1% in experiment [1] (5 µM), -6.75% in experiment [2] (0.5 µM) and -10.3% in experiment [2] (5 µM).
For `CN1CCN(c2c3c(c(C#N)c4nc5ccccc5n24)CCC3)CC1`, in that order: -35.3%, -26.5%, -1.94% and -8.14%.
As to `COc1ccc(C(=O)NC(c2ccccc2Cl)c2cc(Cl)c3cccnc3c2O)cc1` (configuration not stated), the relative % inhibition in experiment [1] (0.5 µM) stood at 5.42%; in experiment [1] (5 µM) it was 49.4%; in experiment [2] (0.5 µM), 18.6%; in experiment [2] (5 µM), 38.6%.
On to `CCCCN(CCCC)S(=O)(=O)c1ccc(NC(=O)c2ccco2)cc1`, for which the relative % inhibition in experiment [1] (0.5 µM) stood at 16.5%; in experiment [1] (5 µM) it was 7.65%; in experiment [2] (0.5 µM) it was 7.52%; in experiment [2] (5 µM), 1%.
For `COc1cc(C(=O)Nc2ccc(-c3nc4ccccc4[nH]3)cc2)cc(OC)c1OC`, in that order: 22.1%, 42.1%, 20.5% and 9.54%.
For `COc1ccc(C(=O)C2CC2c2ccc(Cl)cc2)cc1` (configuration not stated), in that order: 8.75%, 79.1%, 14.7% and 48.3%.
For `O=C(Nc1ccccc1O)c1ccc(-c2ccc(Cl)cc2Cl)o1`, in that order: 21.2%, -5.25%, 19.3% and 17.5%.
With `CCN(CC)CCCNc1ccnc2cc3ccccc3cc12`, the relative % inhibition was 11% in experiment [1] (0.5 µM), -7.44% in experiment [1] (5 µM), -7.72% in experiment [2] (0.5 µM) and -8.3% in experiment [2] (5 µM).
For `CN1c2ccccc2N(C)C1c1ccc2c(c1)OCO2`, in that order: 0.225%, -13.6%, 28.6% and -1.98%.
For `Clc1ccc2c(N3CCCC3)ccnc2c1`, in that order: 21.2%, 65.9%, 11.2% and -4.99%.
For `O=C1c2ccccc2C2=Nc3ccccc3SC(c3cccc(F)c3)C12` (configuration not stated), in that order: 30.8%, 27.4%, 43.7% and 83.8%.
For `CN1CCN(c2ncnc3c2[nH]c2ccc(Cl)cc23)CC1`, the relative % inhibition turned out to be 9.76% in experiment [1] (0.5 µM), 20.1% in experiment [1] (5 µM), 2.38% in experiment [2] (0.5 µM) and 7.14% in experiment [2] (5 µM).
For `COc1ccc(NC(=O)C2c3ccccc3C(=O)N(CC(C)C)C2c2cccs2)cc1Cl` (configuration not stated), in that order: 42.8%, 90.9%, 54.9% and 66%.
For `CCOc1ccc(-c2nc(NC(=O)c3cccc(S(C)(=O)=O)c3)sc2C)cc1` the same measures were 17.8%, 15.4%, 4.66% and -3.57%.
For `CCOc1ccc2c(c1)CN(Cc1ccc(Cl)cc1)CO2` the same measures were 15.1%, 84.1%, 16.2% and 41.4%.
In the case of `COc1cc(C(=O)ON=C(N)Cc2cccc3ccccc23)cc(OC)c1OC`, the relative % inhibition in experiment [1] (0.5 µM) is -8.44%; in experiment [1] (5 µM), 74.1%; in experiment [2] (0.5 µM) it was 2%; in experiment [2] (5 µM) it was 82.3%.
With `COc1ccc(-c2nc(N3CCN(C(=O)C4CCCCC4)CC3)c3c4c(sc3n2)CCCC4)cc1`, the relative % inhibition is -24.1% in experiment [1] (0.5 µM), 55.7% in experiment [1] (5 µM), 92.2% in experiment [2] (0.5 µM) and 86.8% in experiment [2] (5 µM).
Take `N#Cc1nc(Cc2cccc3ccccc23)oc1N1CCN(C(c2ccccc2)c2ccccc2)CC1`: the relative % inhibition in experiment [1] (0.5 µM) was -3.05%; in experiment [1] (5 µM) it was 2.44%; in experiment [2] (0.5 µM), 7.14%; in experiment [2] (5 µM), 40.5%.
As to `CC(Oc1ccc(NC(=O)c2cccs2)cc1)C(=O)c1ccc(Cl)cc1` (configuration not stated), the relative % inhibition amounted to 10.9% in experiment [1] (0.5 µM), 23% in experiment [1] (5 µM), 16.4% in experiment [2] (0.5 µM) and 52.1% in experiment [2] (5 µM).
As to `COc1ccccc1CNC(=O)CCn1c(=O)[nH]c2ccccc2c1=O`, the relative % inhibition in experiment [1] (0.5 µM) is 27.4%; in experiment [1] (5 µM), 28.5%; in experiment [2] (0.5 µM), -5.22%; in experiment [2] (5 µM) it was 2.14%.
For `Cc1cc(C)cc(Nc2cc(C)nc3nc(C(F)(F)F)nn23)c1`, in that order: -6.02%, 10%, -4.65% and -1.16%.
For `CCOc1cc(Br)c(C(C)NC(=O)c2cccc(OC)c2)cc1OCC` (configuration not stated) the same measures were 9.37%, 46.2%, 11.2% and 42.6%.
For `CC(O)(c1ccc(Cl)cc1)C(CN1CCCCC1)c1ccccc1` (configuration not stated), in that order: 20%, 59.1%, 14% and 22.3%.
As for `CC1CCCCN1CCCNC(=O)c1ccc2c(c1)sc1nc(-c3ccc(F)cc3)cn12` (configuration not stated), the relative % inhibition was found to be 21.3% in experiment [1] (0.5 µM), 88.1% in experiment [1] (5 µM), 23.2% in experiment [2] (0.5 µM) and 17.8% in experiment [2] (5 µM).
For `O=C(NCc1ccco1)C1CCN(S(=O)(=O)c2ccc(Br)cc2)CC1`, in that order: -6.48%, -2.56%, 29% and 51.5%.
As for `CCN(CC)S(=O)(=O)c1ccc(-c2csc(Nc3ccc(C)c(C)c3)n2)cc1`, the relative % inhibition in experiment [1] (0.5 µM) came out at 28%; in experiment [1] (5 µM), 31.5%; in experiment [2] (0.5 µM) it was 42.2%; in experiment [2] (5 µM), 42.2%.
Turning to `O=C(Nc1ccc(-c2nc3ccccc3[nH]2)cc1)c1ccc(Cl)c(Cl)c1`, the relative % inhibition in experiment [1] (0.5 µM) is 14.9%; in experiment [1] (5 µM) it was -3.57%; in experiment [2] (0.5 µM), 0.0958%; in experiment [2] (5 µM) it was -12%.
For `COc1ccc(C=C2SC(Nc3ccc(F)cc3)=NC2=O)c(OC)c1`, in that order: 2.18%, 8.91%, 24.9% and 87.9%.
Turning to `COc1ccccc1CNC(=O)C1c2ccccc2C(=O)N(CC(C)C)C1c1cccs1` (configuration not stated), the relative % inhibition is -0.661% in experiment [1] (0.5 µM), 31.9% in experiment [1] (5 µM), -10.4% in experiment [2] (0.5 µM) and -4.52% in experiment [2] (5 µM).
For `CCCCCCc1cc2cc(-c3csc(C=Cc4ccccc4)n3)c(=O)oc2cc1O` the same measures were 18.9%, 101%, 31.2% and 104%.
For `CCOc1c(Cl)cc(CNCC(O)c2ccccc2)cc1OC` (configuration not stated) the same measures were -19.6%, 13.9%, 36.5% and 57.1%.
For `COc1cc2c3cc1Oc1c(OC)c(OC)cc4c1C(Cc1ccc(O)c(c1)Oc1ccc(cc1)CC3N(C)CC2)N(C)CC4` (configuration not stated), in that order: 1.03%, 73.4%, -24.9% and 23.7%.
Consider `CCN1CCN(c2cc(C)c3cc(NC(=O)c4ccc(OC)c(OC)c4)ccc3n2)CC1`, for which the relative % inhibition in experiment [1] (0.5 µM) was 11.4%; in experiment [1] (5 µM) it was 14.1%; in experiment [2] (0.5 µM), -6.56%; in experiment [2] (5 µM), 3.96%.
